Only some compounds are listed: those with a hit (about 4.3% of all), similar ones and a draw of the others.
Giardia kill – Giardia lamblia killing | Giardia lamblia trophozoite viability | activity change, % at 7.66 µM, hits read low | 0.15% of 340,000 active; in the data active means activity change below about -80%; inconclusive means between about -30% and that limit;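 further: parasites exposed to compound for two days anaerobically before the ATP read; on the % scale 0 is the no-effect control and ±100 the full control effect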
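Anaerobic 48 hrs incubation at 37 deg C of 100 trophozoites/well with test compounds; ATPLite 1-Step luminescence, 15-30 min RT, reports cellular ATP as viability.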
MCF10A rereplic – inducers of DNA re-replication in MCF 10A breast cells. MCF 10A DNA re-replication, Hoechst nuclear intensity, 48 h. Potency, µM (series often up to 46.1 µM), for inactives: top-dose activity, positive = re-replication, usual class: activators. 2.9% of 350,000 active. AID 624296; further: potency means the concentration at half of the fitted maximal effect; % of control where 0% means no effect; nearly all actives have a fitted effect of over 50% in size
uPA generation – cell surface uPA generation inhibition. cell surface uPA generation assay, qHTS. Potency, µM (series often up to 38.3 µM), inactives show at the top dose activity change, negative = inhibition, most hits filed as inhibitors. 0.31% of 330,000 active. AID 540303; active means well fitted inhibition curve with a large enough effect; inconclusive means small, poorly fitted or top-dose-only effect; inactive means no such curve, though single readings can be large or run the other way; tested in mouse RAW 264.7 cells; further: potency means the concentration at half of the fitted maximal effect; on the % scale 0 is the no-effect control and ±100 the full control effect; nearly all actives have a fitted effect of over 55% in size
SW480 rerep – DNA re-replication induction in SW480 cells; AID 624297; 1.8% of 340,000 active; Potency, µM (series often up to 46.1 µM), for the others: top-dose re-replication activation, actives largely listed as activators; SW480 DNA re-replication, Hoechst DNA content imaging, 48 h; further: potency means the concentration at half of the fitted maximal effect; % of control where 0% means no effect; nearly all actives have a fitted effect of over 55% in size
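First, 250 cells per well were seeded. Next, compound or vehicle (23 nL) was pinned in, plates sat 48 hr at 37 C. Finally Hoechst was added for 40 min before fluorescence scanning.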
* = called active by the depositor; [ ] = dose if it differs, or a comment. Unless noted, the call rests on the fitted dose curve; in most records, active means well fitted activation curve with a large enough effect; inconclusive means small, poorly fitted or top-dose-only effect; inactive means no such curve, though single readings can be large or run the other way.

`O=C1c2cccc3cccc(c23)C(=O)C1(O)O` gave Giardia kill 6, MCF10A rereplic 21µM*, uPA generation -6% and SW480 rerep inconclusive.
Cc1scc(C(=O)N/N=C/c2ccsc2)c1C was read as Giardia kill 0, MCF10A rereplic 0%, uPA generation 6.3µM* and SW480 rerep -697%.
For CCN(CC)CCn1c2ccccc2c2nc3ccccc3nc21 the results were Giardia kill -7, MCF10A rereplic inconclusive, uPA generation 10µM* and SW480 rerep inconclusive.
Screening COc1ccc(CCNC(=O)c2ccc(CS(=O)Cc3ccc(Cl)cc3)o2)cc1OC (configuration not stated) returned Giardia kill 6, MCF10A rereplic -1%, uPA generation -3% and SW480 rerep 22%.
Cc1c(NC(=O)C(C)OC(=O)C23CC4CC(CC(Br)(C4)C2)C3)c(=O)n(-c2ccccc2)n1C (configuration not stated) was read as Giardia kill inconclusive, MCF10A rereplic 1.5µM*, uPA generation 10% and SW480 rerep -32%.
`CC1CN(CCN2CC(C)N(C=O)CC2C)C(C)CN1C=O` (configuration not stated) gave Giardia kill 8, MCF10A rereplic 0%, uPA generation 3% and SW480 rerep 1%.
`Nc1c(C2CCCCC2)c(=O)on1C(=O)c1ccccc1` gave Giardia kill -4, MCF10A rereplic 15µM*, uPA generation -1% and SW480 rerep 6%.
For O=C1CSC(=S)N1Cc1cccnc1 the results were Giardia kill -8, MCF10A rereplic 3.3µM*, uPA generation -14% and SW480 rerep 25%.
Screening Cc1ccc(N=Nc2ccc(O)c(/C=N\NC(=O)c3ccc(N)cc3)c2)cc1C returned Giardia kill 3, MCF10A rereplic 0% and SW480 rerep 3.7µM*.
`COc1ccccc1-c1cc(C(=O)Nc2cc(C)nn2-c2ccccc2)no1` gave Giardia kill 20, MCF10A rereplic 1.3µM* and SW480 rerep 21%.
Cc1ccc(-c2csc3ncnc(N4CCc5ccccc5C4)c23)cc1 was read as Giardia kill 15, MCF10A rereplic 18µM*, uPA generation 0% and SW480 rerep 7%.
COc1ccccc1CNC(=O)COC(=O)c1cccc(S(=O)(=O)N2CCCC2)c1 was read as Giardia kill -6, MCF10A rereplic 3%, uPA generation -1% and SW480 rerep -3%.
For O=C(/C=C/c1ccccc1)/C=C/c1ccccc1 the results were Giardia kill -26, MCF10A rereplic 3.3µM*, uPA generation -14% and SW480 rerep 21µM*.
CC(C)(C)OC(=O)NC(Cc1ccccc1)C(=O)NC1COC2CC(n3cc(F)c(=O)[nH]c3=O)OC12 (configuration not stated) was read as Giardia kill 1.
Cc1nc(N2CCN(c3ccccc3O)CC2)c2c(-c3ccccc3)csc2n1 was read as Giardia kill 11, MCF10A rereplic 13µM*, uPA generation 4% and SW480 rerep inconclusive.
Screening Cc1cccc(C)c1OCCNC(=O)C(=O)NCc1ccco1 returned Giardia kill -3, MCF10A rereplic 2.9µM*, uPA generation -10% and SW480 rerep 2.9µM*.
For C=CCn1nc([N+](=O)[O-])nc1Sc1cccc2cccnc12 the results were Giardia kill -3, MCF10A rereplic inconclusive, uPA generation -9% and SW480 rerep 3.3µM*.
`CCCN1CNc2c(c(=O)[nH]c(=S)n2CCC(C)(C)C)C1` gave Giardia kill 2.
For Cn1c(COc2ccccc2)nnc1SCC(=O)Nc1nnc(C2CC2)s1 the results were Giardia kill 4, MCF10A rereplic 17%, uPA generation 9% and SW480 rerep -7%.
CC(=O)c1ccc(-c2cccc(C3C4C=CCCC4(C)C(=O)N3Cc3ccccc3)c2)cc1 (configuration not stated) was read as Giardia kill -29.
Screening Cc1ccc(S(=O)(=O)Nc2cccc(C(=O)NCc3ccc(S(N)(=O)=O)cc3)c2)cc1 returned Giardia kill 14, MCF10A rereplic -5%, uPA generation 4% and SW480 rerep -13%.
COc1ccccc1-c1cc(SC)c(C#N)c(=O)o1 was read as Giardia kill -15, MCF10A rereplic 7.3µM*, uPA generation 11µM* and SW480 rerep 18µM*.
Screening COc1ccc(OC)c(/C=N/NC(=O)CCN2CCN(C(c3ccccc3)c3ccccc3)CC2)c1 returned Giardia kill 6, MCF10A rereplic 15µM*, uPA generation 8% and SW480 rerep 7%.
Cc1cccc(OCCNC(=O)c2ccc(Cl)c(S(=O)(=O)NCc3cccnc3)c2)c1 was read as Giardia kill -1, MCF10A rereplic 5.8µM*, uPA generation inconclusive and SW480 rerep inconclusive.
For CCOCCCNC(=O)c1cc2c(-c3ccc(Cl)cc3)nn(C)c2s1 the results were Giardia kill -2, MCF10A rereplic 9%, uPA generation -17% and SW480 rerep 18%.
`Cc1cc(C(=O)N/N=C/c2cc(Br)ccc2OC(=O)c2ccccc2Cl)n[nH]1` gave Giardia kill -18, MCF10A rereplic inconclusive, uPA generation -9% and SW480 rerep 7.3µM*.
CCCCn1c(NC(=O)c2ccco2)c(S(=O)(=O)c2ccc(C)cc2)c2nc3ccccc3nc21 was read as Giardia kill 0, MCF10A rereplic 8.2µM*, uPA generation 1% and SW480 rerep inconclusive.
Cc1nonc1NC(=O)CSc1nc(C2CCCCC2)nc2ccccc12 was read as Giardia kill 5, MCF10A rereplic inconclusive, uPA generation -7% and SW480 rerep 8.2µM*.
`CCN(CC(=O)Nc1c(F)cccc1F)C(=O)C1=COCCO1` gave Giardia kill 8, MCF10A rereplic 3%, uPA generation -5% and SW480 rerep 2%.
`Oc1ccc(CN2CCN(Cc3ccccc3)CC2)c2cccnc12` gave Giardia kill -15, MCF10A rereplic 13%, uPA generation -8% and SW480 rerep inconclusive.
Screening NCCC(O)(P(=O)(O)O)P(=O)(O)O returned MCF10A rereplic 1% and SW480 rerep -5%.
Cc1ccc(CSc2ncn(-c3ccccc3)n2)cc1 was read as Giardia kill -15, MCF10A rereplic -3%, uPA generation 2% and SW480 rerep -3%.
Screening CCCCn1c(N)c(N(Cc2ccccc2OC)C(=O)COc2ccccc2OC)c(=O)[nH]c1=O returned Giardia kill 4, MCF10A rereplic -1%, uPA generation 9% and SW480 rerep -1%.
Screening CC[C@]12C(=O)N(C)C[C@H]([C@@H]3C(=O)N(C)C(=O)[C@@H]31)N2C(=O)c1ccc(C)cc1 returned Giardia kill -29, MCF10A rereplic 1%, uPA generation 13% and SW480 rerep inconclusive.
OCCC1CN(Cc2nc(-c3ccc(F)cc3)cs2)CCN1CCc1ccccc1 (configuration not stated) was read as Giardia kill -20, MCF10A rereplic -5%, uPA generation -1% and SW480 rerep 18%.
`COc1cc2ncnc(NCc3ccccc3)c2cc1OC` gave Giardia kill -2, MCF10A rereplic 6.5µM*, uPA generation -1% and SW480 rerep -4%.

Bioassay records deposited in PubChem by National Center for Advancing Translational Sciences (NCATS).
